# PubChem BioAssay AID729 (The Scripps Research Institute Molecular Screening Center, 2007)
# About 450 (0.46%) of roughly 97,000 compounds were called active. Rule as the data show it: active = activation above about 16%; inactive = the rest. For the sample, actives were picked, then their nearest neighbours and some compounds at random.
# Molecular target: Sphingosine 1-phosphate receptor 2 (Homo sapiens) (UniProt O95136)
# Assay: activation of human S1P2 receptor – cell-based, primary screen (AID 729);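 also: 0% = vehicle low control and 100% = maximal reference agonist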
# Conditions: S1P2-expressing cell line, agonist reporter read-out; at 4.5 µM; active compounds read high
# Sphingosine 1-phosphate receptor 2 (Homo sapiens), sequence (O95136 whole entry, looked up): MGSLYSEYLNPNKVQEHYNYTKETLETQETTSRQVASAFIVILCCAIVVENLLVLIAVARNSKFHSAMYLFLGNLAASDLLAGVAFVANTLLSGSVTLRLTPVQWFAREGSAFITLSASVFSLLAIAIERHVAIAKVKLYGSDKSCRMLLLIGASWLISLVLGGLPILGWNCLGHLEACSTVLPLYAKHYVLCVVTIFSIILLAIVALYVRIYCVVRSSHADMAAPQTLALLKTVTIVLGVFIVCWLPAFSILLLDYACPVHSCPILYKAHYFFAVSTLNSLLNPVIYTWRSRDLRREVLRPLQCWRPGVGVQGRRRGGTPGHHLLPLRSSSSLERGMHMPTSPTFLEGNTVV
row,Structure (SMILES),activation
1,COc1ccc(/C=N/Nc2nc3ccccc3c(=O)[nH]2)cc1,-4.61% (inactive)
2,Cn1cnc([N+](=O)[O-])c1Nc1ccccc1O,-3.11% (inactive)
3,C=CCn1c(-c2ccc(Cl)cc2)ccc(C#N)c1=O,-1.04% (inactive)
4,COc1ccc(C2C(C(C)=O)=C(O)C(=O)N2Cc2cccnc2)cc1 (centres undefined),-3.66% (inactive)
5,CCOc1c2ccc(C(=O)NCc3ccc4c(c3)OCO4)cc2nn1C,-2.43% (inactive)
6,CCOC(=O)C(C)Sc1nc2ccccc2c(=O)n1CC1CCCCC1 (centres undefined),1.92% (inactive)
7,Cc1ccc(-n2ccc(=O)c(C(=O)O)n2)cc1,-0.77% (inactive)
8,CCOc1c(Cl)cc(/C=N/O)cc1OC,-3.93% (inactive)
9,Fc1ccc(CNc2nc3ccccc3n3nnnc23)cc1,-7.16% (inactive)
10,OCCNc1nc2ccccc2n1-c1ncnc2sc3c(c12)CCC3,17.8% (active)
11,O=C1CCCC(O)=C1C=NCCc1ccccc1,84.1% (active)
12,CC1(C)CC(=O)C(C=NCCC2=CCCCC2)=C(O)C1,-6.14% (inactive)
13,CCNC(=O)NC(=O)C(C)OC(=O)c1cc(S(=O)(=O)N2CCCCCC2)ccc1OC (centres undefined),-4.87% (inactive)
14,Cc1nn(Cc2ccc(C(=O)N3N=C(C(F)F)CC3(O)C(F)F)cc2)c(C)c1[N+](=O)[O-] (centres undefined),-4.76% (inactive)
15,O=C(Nc1ccccc1)c1ccc2nsnc2c1,-2.63% (inactive)
16,COc1ccc(-n2nnnc2SCC(=O)Nc2ccccc2)cc1,-5.85% (inactive)
17,CSCc1cc(N(C)C)nc(SCc2ccc(Cl)cc2Cl)n1,-6.28% (inactive)
18,CSCCC(NC(=O)COc1ccccc1)C(=O)OCC(=O)c1cc2ccccc2o1 (centres undefined),0.32% (inactive)
19,COc1ccc(C2C(C(C)=O)=C(O)C(=O)N2c2nccs2)cc1 (centres undefined),-0.54% (inactive)
20,CCN(CC)CCCNC(=O)CCc1ccccc1,-2.5% (inactive)
21,COc1ccc(NC(=O)C(NC(C)=O)C(=O)NCc2ccccc2Cl)cc1 (centres undefined),-7.51% (inactive)
22,O=C(Oc1ccc([N+](=O)[O-])cc1)c1ccc2ccccc2n1,-2.37% (inactive)
23,O=C(/C=C/c1cccs1)c1cc(Cl)ccc1OC(=O)N1CCOCC1,-8.27% (inactive)

row,Structure (SMILES),activation
1,CCc1nc(Nc2ccc3nccnc3c2)c2oc3ccccc3c2n1,46.5% (active)
2,CCOC(=O)c1sc(NC(=O)C(CC)Sc2nccn2C)nc1C (centres undefined),-5.49% (inactive)
3,Cc1cc(N=CC2=C(O)CCCC2=O)no1,-0.19% (inactive)
4,CCOC(=O)c1nc(Nc2ccc(C(=O)OC)cc2)c2ccccc2n1,-2.78% (inactive)
5,COc1ccccc1/C=C/C1=NC(=C\N(C)C)/C(=O)O1,3.03% (inactive)
6,COc1cccc(-c2cc(C(=O)N/N=C/c3ccc(OC)c(COC(C)=O)c3)c3ccccc3n2)c1,-4% (inactive)
7,O=C(CN1CCN(S(=O)(=O)c2ccc3ccccc3c2)CC1)NC(=O)NC1CCCCC1,-7.63% (inactive)
8,O=C(NC(C(=O)NCCN1CCOCC1)C12CC3CC(CC(C3)C1)C2)C1CCCCC1 (centres undefined),-4.77% (inactive)
9,Cc1nc2ccc(C(=O)N3CCN(c4ccccc4)CC3)cc2s1,-0.32% (inactive)
10,COC(=O)c1cc(OC)c(OC)cc1NC(=O)CSc1ccc(C)cc1,-4.04% (inactive)
11,Cc1ccc(CNC(=O)C2CCCN2C(=O)NCc2ccccc2)cc1 (centres undefined),-8.36% (inactive)
12,O=Cc1c(N2CCN(c3cccc(Cl)c3)CC2)nc2ccccn2c1=O,-4.84% (inactive)
13,CONC(=O)c1cc(OCC(F)(F)F)ccc1OCC(F)(F)F,-3.47% (inactive)
14,Cc1ccc(N2CCN(C3=NC(=O)/C(=C\c4cccs4)S3)CC2)cc1,-8.97% (inactive)
15,COc1ccc(NC(=O)COC(=O)Cn2c(C)nc3ccccc32)cc1OC,-6.15% (inactive)
16,CCn1cc(C(=O)NCC2COc3ccccc3O2)c2cc(OC)c(OC)cc2c1=O (centres undefined),19.9% (active)
17,CCOC(=O)c1sc(NC(=O)c2ccncc2)nc1C,-5.01% (inactive)
18,COc1cccc(N=c2oc3c(C)ncc(CO)c3cc2C(N)=O)c1,-4.4% (inactive)
19,O=C(Nc1ccc(Br)c2cccnc12)c1ccc(Cn2cc([N+](=O)[O-])cn2)o1,-1.75% (inactive)
20,COc1ccccc1N1CC(C(=O)Nc2ccc(S(=O)(=O)N3CCOCC3)cc2)CC1=O (centres undefined),-6.57% (inactive)
21,Cc1nc(NC(=O)c2cccc(Cl)c2)sc1-c1csc(Nc2cccc(Cl)c2)n1,-10.8% (inactive)
22,O=C(CN1CCSCC1)N/N=C/c1ccc(F)cc1F,-0.59% (inactive)
23,O=C(CCCCCn1c(=O)[nH]c2ccccc2c1=O)NCCc1c[nH]c2ccccc12,-8.42% (inactive)

row,Structure (SMILES),activation
1,CC(C)c1ccc(NC(=O)CCN2C(=O)c3ccc([N+](=O)[O-])cc3C2=O)cc1,-2.71% (inactive)
2,O=C(O)COc1ccc(-c2nccc(-c3cccs3)n2)cc1,-4.12% (inactive)
3,CCCn1c(=NC(C)=O)c(C(=O)OCC)cc2c(=O)n3ccccc3nc21,14.5% (inactive)
4,Cc1cc(C(=O)OCC(=O)Nc2ccc(F)c(F)c2)c(C)o1,-1.12% (inactive)
5,O=C(NCc1ccco1)C1CCCN(S(=O)(=O)c2ccccc2)C1 (centres undefined),-2.97% (inactive)
6,CCOc1ccccc1C1C(C(=O)OC)=CN(C)C=C1C(=O)OC,25.5% (active)
7,CCCc1nc2oc3c(OCC)ncnc3c2c2c1COC(C)(C)C2,-0.19% (inactive)
8,O=c1oc2c(Cl)cc(Cl)cc2cc1-c1nnc(Nc2ccccc2F)s1,-0.35% (inactive)
9,O=C(NCCc1ccccc1)c1ccc(NC2=NC3CS(=O)(=O)CC3S2)cc1 (centres undefined),0.04% (inactive)
10,C=C(C)Cn1c(N2CCCC2)nc2c1c(=O)[nH]c(=O)n2C,19.6% (active)
11,COc1cc2c(cc1OC)C(C(=O)NCc1ccco1)C1c3ccccc3CCN1C2=O (centres undefined),-4.83% (inactive)
12,O=C(Cn1cnc2ccccc2c1=O)NCC1COc2ccccc2O1 (centres undefined),-3.16% (inactive)
13,CCc1ccc(NC(=O)CN2C(=O)CSC2=O)cc1,-3.93% (inactive)
14,O=C(Nc1ccn(Cc2ccccc2F)n1)c1ccc(COc2ccc(Cl)cc2Cl)o1,-5.78% (inactive)
15,Cc1nnc(SCCCn2c(N3CCCCC3)nc3c2c(=O)[nH]c(=O)n3C)s1,-7% (inactive)
16,O=C(Nc1ccccc1Cl)N1CCN(c2ccc3nncn3n2)CC1,-1.47% (inactive)
17,C=CCn1c2ccccc2c2nnc(SC(CC)C(=O)Nc3nc(C)c(C(=O)OCC)s3)nc21 (centres undefined),21.9% (active)
18,CCCc1nnc(NC(=O)CN2C(=O)c3ccccc3S2(=O)=O)s1,-3.54% (inactive)
19,CCOC(=O)c1cnc(SCC(=O)Nc2ccccc2C(=O)OC)nc1N,1.96% (inactive)
20,CN1CCN(C(=O)Cn2c(C(F)(F)F)nc3ccccc32)CC1,-7.46% (inactive)
21,CC(C)(C)OC(=O)c1c(N)n(CCCN2CCCC2=O)c2nc3ccccc3nc12,0.36% (inactive)
22,CC1CN(S(=O)(=O)c2ccccc2)C(C)CN1S(=O)(=O)c1ccccc1 (centres undefined),-2.5% (inactive)
23,COCCNC(=O)Cn1cc(C(=O)c2cccs2)c2ccccc21,-4.41% (inactive)
